Experimental data as given in PubChem BioAssay AID1159524 (National Center for Advancing Translational Sciences (NCATS), 2015).
Screen size: about 410,000 compounds; about 5,100 (1.2%) were called active. About 8% were inconclusive and are not listed. Only a selection was taken, and actives are over-represented in it overall. A number with no mark means an inactive call. Calls come from the whole dose curve; tested in HEK293T cells.

assay: High Throughput Screening for Foot and Mouth Disease Virus Antivirals; settings: FMDV antiviral cell-based qHTS; series mostly up to 57.9 µM; activity change, negative = inhibition: at the top concentration; note: read-out not given here; nearly all actives have a fitted effect of over 45% in size
% is set by controls: 0 for no effect and ±100 for the full control effect; potency is the fitted concentration of half-maximal effect.

First: O=C(CCS(=O)(=O)c1ccccc1)N(Cc1cccnc1)c1nc2c(F)cccc2s1
Second: Cc1ccc(Cl)cc1NC(=O)CSc1nc2ccccc2nc1Cc1ccccc1
The “activity change, negative = inhibition” value of the first is lower: -14.1% for the first, 0.711% for the second.

First: O=C(c1ccc(F)cc1)C1CCN(CCCCc2ccccc2)CC1
Second: CN1CCCC1CCO[C@@](C)(c1ccccc1)c1ccc(Cl)cc1 (some centres undefined)
The “activity change, negative = inhibition” value of the first is higher: -8.09% for the first, -12.3% for the second.

Going from `CS(=O)(=O)N1CCC2(CC1)CN(c1ccncc1)C2` to `O=C(Nc1cccc(F)c1)N1CC2(CCN(C(=O)c3csnn3)CC2)C1`, the “activity change, negative = inhibition” value falls from -4% to -5.25%.

Going from `CCOC(=O)c1c(NC(=O)c2cc(-c3ccc(Cl)cc3)on2)sc2c1CCCC2` to `COc1ccccc1CNC(=O)c1ccc(Cl)c(S(=O)(=O)N2CCCC2)c1`, the “activity change, negative = inhibition” value rises from -19.7% to -15.1%.

First: NC(=O)c1sc(-c2ccsc2)cc1N
Second: CCOC(=O)C1C(=O)C=C(c2ccc(OC)cc2)CC1c1ccco1 (centres undefined)
The “activity change, negative = inhibition” value of the first is higher: 7.11% for the first, -7.7% for the second.

Going from `COc1cccc(-c2cc(NCCc3c[nH]c4ccc(OC)cc34)ncn2)c1` to `COc1ccc(Nc2cc(C(=O)NCCCN(C)c3ccccc3)c3ccccc3n2)c(OC)c1`, the “activity change, negative = inhibition” value falls from 11% to -28%.

Going from `O=C(c1cnccn1)N1CCC2(CCCN(Cc3ccccc3)C2)CC1` to `CCS(=O)(=O)N1CCc2cc(C(=O)N3CCN(c4ccccc4OC)CC3)ccc21`, the “activity change, negative = inhibition” value falls from -5.51% to -12.5%.

First: CCNc1ncc2ncc(=O)n(CCc3ccccc3)c2n1
Second: COc1cccc(CN(C)CC(=O)NCc2ccccc2Cl)c1OC
The “activity change, negative = inhibition” value of the first is lower: -17.7% for the first, 15.7% for the second.

First: CCOC(=O)C1=C(c2ccccc2)NC(=O)NC1c1cc(OC)c(OC)cc1OC (centres undefined)
Second: COc1ccc(S(=O)(=O)N2CCCCCC2)cc1C(=O)N(C)Cc1cccc(OC)c1OC
The “activity change, negative = inhibition” value of the first is higher: -0.619% for the first, -17.4% for the second.

Going from `CN(C)S(=O)(=O)c1ccc(C(=O)NCC(C)(C)N2CCOCC2)cc1` to `CC(C)(CNC(=O)Cc1ccc(Cl)cc1Cl)N1CCOCC1`, the “activity change, negative = inhibition” value rises from -12.6% to 9.26%.

Going from `Cc1ccc(S(=O)(=O)c2c(Nc3cccc(Cl)c3)sc(C(=O)c3ccc4c(c3)OCO4)c2N)cc1` to `Cc1cnc(-n2ncc(C(=O)N3CCN(C(C)C)CC3)c2-c2ccco2)nc1-c1ccc(F)cc1`, the “activity change, negative = inhibition” value falls from 9.11% to -16%.

In the case of `CN1CCN(C(=O)O[C@@H]2c3nccnc3C(=O)N2c2ccc(Cl)cn2)CC1`, the “activity change, negative = inhibition” value is reported as -5.32%.

For `CN(CCO)c1ccc(/C=N/Nc2nncc3ccccc23)cc1`, the Potency was 10 µM (active).
With `CCOC(=O)C1=C(c2ccc(OC)cc2)C(=O)c2ccccc2C1=O` the Potency was 3.55 µM (active).
With `CC(C)(CNC(=O)c1ccc(Cl)c(S(=O)(=O)N2CCc3ccccc3C2)c1)N1CCOCC1` the Potency was 12.6 µM (active).
With `COc1ccccc1N1CCN(C(=O)c2ccc(Cl)c(S(=O)(=O)N3CCCC3)c2)CC1` the Potency was 20 µM (active).
In the case of `CCCC1OC23CCCCC2C(C#N)(C#N)C1(C#N)C(=N)O3` (centres undefined), the Potency is reported as 20 µM (active).
With `CCN(CC)S(=O)(=O)c1ccc(N(C)Cc2cccc(OC)c2OC)nc1` the Potency was 20 µM (active).
